Experimental data reported in ChEMBL document CHEMBL4513216, “Probing the Open Global Health Chemical Diversity Library for Multistage-Active Starting Points for Next-Generation Antimalarials” (ACS Infect Dis, 2020).
Screen size: about 69,000 compounds; about 8,600 (12%) showed an effect of 50% or more. The list comes from a sample in which strong results are over-represented; it also holds similar structures and randomly drawn compounds.

system: Plasmodium berghei; experiment: Screen against P. berghei liver stage (PbLuc), transformed with Luciferase, at 10uM; type: functional, HepG2; settings: tested at 10 uM

Compound | INHIBITION
CNC(=O)C(CCSC)NC(=O)c1ccc2ccccc2n1 (stereo not given) | 19.1%
CC1CN(Cc2cccnc2)CCN1c1ccc2nncn2n1 (stereo not given) | 16.9%
CN(Cc1cnn(C)c1)C(=O)NCc1nnc2n1CCC2 | -22.6%
Cc1cc(NCC2(O)CCOCC2)c2ccccc2n1 | 26%
CN(Cc1cnc(N)nc1)C(=O)c1coc(COc2cccc(F)c2)n1 | 0.546%
CCN1CCCC1CNCc1cc2cc3c(cc2[nH]c1=O)OCCO3 (stereo not given) | 58.2%
O=C1[C@H]2CN(Cc3ccco3)C[C@H]2CN1c1ccsc1 | 31.1%
c1cc2nc(C3CCNCC3)nn2cc1NC1CCC1 | 40.3%
CCn1ccc(C(=O)N2CCOC(c3nc(-c4cccs4)no3)C2)n1 (stereo not given) | 42.6%
CCS(=O)(=O)N1CCN(Cc2ccncc2)c2nc(C)ccc2C1 | 48.6%
O=C(CC1=CSC2=NCCN12)N1CCCC(CCc2cccc(F)c2)C1 (stereo not given) | 68.5%
CNC(=O)C1CCC2(CCN(c3ncc(C)cn3)CC2)CO1 (stereo not given) | 11.3%
COc1ccnc(CNc2cc(C3CC3)ncn2)c1 | -47.2%
CSc1nccc(N2CCC(NCc3ccc4c(c3)OCO4)CC2)n1 | 57.4%
CC(C)CN1CCn2nc(CNc3ncnc4[nH]ccc34)cc2C1 | -2.39%
CNS(=O)(=O)c1ccc(CNC(=O)Nc2cn[nH]c2)cc1 | 50.3%
CC(C)NCc1cccnc1N1CCN(c2ccccn2)CC1 | 37.7%
CCc1cnc(CNC(=O)NCCc2ccc(O)cc2)s1 | 71.1%
CCn1c(C)nnc1CN(C)C1CCN(Cc2nnc(C3CC3)o2)C1 (stereo not given) | 36.1%
Cc1c(C(=O)N[C@@H]2CC[C@@H](N3CCCC3)[C@@H]2O)[nH]c2ccc(F)cc12 | 29.5%
O=C(Nc1ccccc1)C1CN(Cc2ccsc2)CC12CCOCC2 (stereo not given) | -3.12%
CCN1CC(C(=O)N2CCN(CCn3cccc3)CC2)CCC1=O (stereo not given) | 6.69%

Compound | INHIBITION
CC(NC1(CNC(=O)CC2CCCC2)CCOCC1)c1ccccc1 (stereo not given) | 82.1%
Cc1ccc(N2CC3(COCCN(Cc4cccnc4)C3)OCC2=O)s1 (stereo not given) | 39.2%
CSCCN1CCN(c2nc(N)ncc2C)CC1 | 19.4%
COc1cccc(CSC=C2Nc3ccccc3S(=O)(=O)N2)c1 | 27.7%
CCCn1c(N2CCCCC2)nc2c(C)nn(C)c2c1=O | 35.9%
CCOc1c(Br)cc(/C=C/c2ncc(C(=O)O)s2)cc1OC | -39.3%
O=C(NCc1ccco1)[C@@]12CCO[C@@H]1CCN(c1ncccn1)C2 | 27.6%
O=C(NCC1(COc2cnccn2)C[C@@H](O)[C@@H](O)C1)C1CCOCC1 (stereo not given in full) | -0.813%
O=c1c(NCc2ccccn2)c(NCC(O)CN2CCOCC2)c1=O (stereo not given) | 50.8%
COc1c(C(=O)NCC(C)C)nnn1Cc1ccccc1 | 53.2%
CC(C)(C)C(CCO)NC(=O)Nc1ccccc1 (stereo not given) | 43.7%
O=C(O)CN1CCCC2(CCN2Cc2cccc(F)c2)C1 (stereo not given) | 44.8%
O=C(C1CCCC1)N1CC2(CCNC2)OCc2ccccc21 (stereo not given) | 11%
CSCc1cccc(S(=O)(=O)NCCCN2CCOCC2)c1 | 18.5%
CN1C[C@@H](C(=O)NC(C)(C)C)[C@@]2(CCc3ccccc3C(=O)N2)C1 | 16.5%
CC(O)CN(Cc1cccc(C(=O)N(C)C)c1)c1ccccc1 (stereo not given) | 60.5%
CCCC(C)N(C)Cc1nnc(-c2ccco2)o1 (stereo not given) | 26.9%
COc1ccnc(N2CCN(C(=O)CN3CCOCC3)CC2)n1 | 31.9%
Cc1cc2cc(C(=O)N[C@@H]3CC[C@@H](N4CCCC4)[C@@H]3O)ccc2o1 | 26.3%
O=C(c1cccs1)N1CC[C@@H]2[C@H]1CCC(=O)N2c1ccccc1 | 40.3%
Cc1cc(NC(=O)NCC2COc3ccccc3C2)no1 (stereo not given) | 40%
CC(Cn1cccn1)n1cnc2cccc(Cl)c2c1=O (stereo not given) | 36.6%

Compound | INHIBITION
CC1(C)CN(C(=O)c2ncc(F)cc2F)CCC1(O)CN1CCOCC1 (stereo not given) | 76.3%
CC(C)Oc1ncccc1CNC(=O)N1CCC(C(N)=O)C1 (stereo not given) | 40.3%
CC1(C)Cc2ccccc2-c2nc(NCCCO)[nH]c(=O)c21 | 45.8%
O=S(=O)(NCc1ccccc1Cn1cncn1)N1CCCCC1 | 25.1%
Cc1ccccc1C(C(=O)N(C)CCc1cnn(C)c1)N(C)C (stereo not given) | 31.7%
Cc1nc(NC(=O)OC(C)(C)C)sc1C(=O)O | 46.6%
CN(C)C(=O)CCc1cncc(C2CCCN2Cc2ccccn2)n1 (stereo not given) | -1.85%
CN(C)[C@@H]1CCN(C(=O)c2ccco2)[C@H]1Cc1cnn(C)c1 | 33.4%
CNS(=O)(=O)CCNC(=O)[C@@]12CNC[C@@H]1CN(C1CCCC1)C2 | 28.7%
CN(Cc1cc2cc(F)ccc2[nH]1)C(=O)C1CC(=O)N(C2CCCC2)C1 (stereo not given) | 26.5%
COCCN1CCN(Cc2csc(-c3cnn(C)c3)n2)CC1 | 7.75%
CCOC1COC2(CCN(Cc3ccc(C)cc3)CC2)C1 (stereo not given) | 17.4%
CCS(=O)(=O)N1CCc2ncnc(OC)c2CC1 | 79.2%
COc1nc2c(cc1C(=O)NCc1nc(CSC)no1)CCC2 | 43.1%
Cc1c(CS(C)(=O)=O)cccc1NCCCC1CCCC1 | 74.8%
CCn1cc(C(=O)NCCN2CCCc3ccccc32)c(C)n1 | 12.9%
CC(C)c1nnc(NC(=O)NCc2cccnc2NCCN(C)C)s1 | 25.7%
CN(C)C(=O)N1C[C@H]2CC[C@@H](C1)N(S(=O)(=O)c1cccnc1)C2 | -62.1%
COc1no[n+]([O-])c1-c1ccccc1 | 63.5%
CN(Cc1ccsc1)C(=O)CS(=O)(=O)Cc1ccc(Cl)c(Cl)c1 | 9.32%
COCC(=O)N1CCc2ccc(=O)n(Cc3csc(C)n3)c2CC1 | 2.41%
